# Results filed as inconclusive are left out. Calls of active or inactive are those of the source. The call rests on the fitted dose curve; in most records, active means well fitted cell-killing curve with a large enough effect; inconclusive means small, poorly fitted or top-dose-only effect, or effect the other way; inactive means no such curve, though single readings can be large or run the other way. Non-standard residues stand in square brackets, D forms with d. Residues, ends and D or L forms follow the SMILES beside them. *: point of attachment. Sta = CC(C)C[C@H](N)[C@@H](O)CC(=O)O; Isovaleryl = CC(C)CC(=O)*
# Legend:
# [1] = Quantitative High-Throughput drug screen in 47 multiple myeloma cell lines against the NCATS MIPE library collection: Karpas25_ECACC cell viability assay (AID 1918968; further: nearly all actives have a fitted effect of over 35% in size)
# Summary of the method: (§1)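 CellTiter-Glo ATP luminescence gave viability after 48 h compound treatment at 37C of 500 multiple myeloma cells per well. Normalisation used DMSO-only wells as 100% and media-only wells as 0% viability; primary qHTS of approved and investigational drugs.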
# [2] = Quantitative High-Throughput drug screen in 47 multiple myeloma cell lines against the NCATS MIPE library collection: KMS20_JCRB cell viability assay (AID 1918973); further: nearly all actives have a fitted effect of over 45% in size
# Summary of the method: as §1
# [3] = Quantitative High-Throughput drug screen in 47 multiple myeloma cell lines against the NCATS MIPE library collection: KMS27_JCRB cell viability assay (AID 1918970); further: nearly all actives have a fitted effect of over 30% in size
# Summary of the method: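 Viability inhibition screen, 48 h compound exposure, luminescent ATP read-out.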
# [4] = Quantitative High-Throughput drug screen in 47 multiple myeloma cell lines against the NCATS MIPE library collection: KMS12BM_JCRB cell viability assay (AID 1918971); further: nearly all actives have a fitted effect of over 35% in size
# Summary of the method: (§2)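 Myeloma cells (500 per well) were exposed to MIPE 4.0 compounds by pin transfer and incubated 48 hours at 37C, 5% CO2. Viability was read as ATP by CellTiter-Glo luminescence, normalised to DMSO (100%) and media-only (0%) wells.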
# [5] = Quantitative High-Throughput drug screen in 47 multiple myeloma cell lines against the NCATS MIPE library collection: MOLP8_DSMZ cell viability assay (AID 1918977); further: nearly all actives have a fitted effect of over 45% in size
# Summary of the method: (§3)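 Myeloma cells (500/well) treated with MIPE 4.0 compounds for 48 h at 37 °C, 5% CO2. Viability read as ATP via CellTiter-Glo luminescence after 5 min at RT; DMSO-only wells = 100%, media-only = 0% viability.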
# [6] = Quantitative High-Throughput drug screen in 47 multiple myeloma cell lines against the NCATS MIPE library collection: KMS21BM_JCRB cell viability assay (AID 1918974); conditions: ATP luminescence, 48 h; viability: at 45.8 µM (top of the series) unless noted
# Summary of the method: as §1
# [7] = Quantitative High-Throughput drug screen in 47 multiple myeloma cell lines against the NCATS MIPE library collection: KMS26_JCRB cell viability assay (AID 1918975); further: nearly all actives have a fitted effect of over 45% in size
# Summary of the method: as §2
# [8] = Quantitative High-Throughput drug screen in 47 multiple myeloma cell lines against the NCATS MIPE library collection: MMM1_PLB cell viability assay (AID 1918976); further: nearly all actives have a fitted effect of over 35% in size
# Summary of the method: as §3
# [9] = Quantitative High-Throughput drug screen in 47 multiple myeloma cell lines against the NCATS MIPE library collection: KMS12PE_JCRB cell viability assay (AID 1918972); further: nearly all actives have a fitted effect of over 30% in size
# Summary of the method: as §2
# Potency means the concentration at half of the fitted maximal effect.
compound,measurement,setting,value
COc1cc2c(N3CCN(C(=O)Nc4ccc(OC(C)C)cc4)CC3)ncnc2cc1OCCCN1CCCCC1,Potency,[1],9.35 µM (active)
same,Potency,[2],5.26 µM (active)
Cc1cc2cc3c(C)cc(=O)oc3c(C)c2o1,Potency,[1],20.9 µM (active)
same,Potency,[3],26.4 µM (active)
same,Potency,[4],16.6 µM (active)
same,Potency,[5],inactive
Cc1nc(Nc2ncc(C(=O)Nc3c(C)cccc3Cl)s2)cc(N2CCN(CCO)CC2)n1,Potency,[1],0.332 µM (active)
same,Potency,[2],0.332 µM (active)
same,Potency,[6],0.209 µM (active)
CNC[C@@H](O)[C@@H](O)[C@H](O)[C@H](O)CO,Potency,[1],20.9 µM (active)
same,Potency,[3],inactive
same,Potency,[7],inactive
same,Potency,[5],inactive
CCCCc1ccc2nc(NC(=O)OC)[nH]c2c1,Potency,[1],0.0235 µM (active)
same,Potency,[4],0.0093 µM (active)
same,Potency,[7],1.48 µM (active)
same,Potency,[8],3.32 µM (active)
CC1(C)C(=O)N(CCN2CCC(C(=O)c3ccc(F)cc3)CC2)c2ccccc21,Potency,[1],13.2 µM (active)
same,Potency,[9],10.5 µM (active)
same,Potency,[2],4.18 µM (active)
O=c1cc(N2CCOCC2)oc2c(-c3ccccc3)cccc12,Potency,[1],7.43 µM (active)
same,Potency,[4],14.8 µM (active)
same,Potency,[6],inactive
same,Potency,[7],7.43 µM (active)
same,Potency,[8],18.7 µM (active)
same,Potency,[5],7.43 µM (active)
CCCOc1ccc2nc(NC(=O)OC)[nH]c2c1,Potency,[1],0.105 µM (active)
same,Potency,[4],0.0066 µM (active)
same,Potency,[7],1.05 µM (active)
same,Potency,[8],1.32 µM (active)
CCCCCCCCOc1ccccc1C(=O)Nc1ccc(C(=O)OCC[N+](C)(CC)CC)cc1,Potency,[1],9.35 µM (active)
same,Potency,[3],6.62 µM (active)
same,Potency,[4],18.7 µM (active)
same,Potency,[2],16.6 µM (active)
same,Potency,[7],16.6 µM (active)
same,Potency,[8],16.6 µM (active)
same,Potency,[5],20.9 µM (active)
Nc1nc(N)c(N=O)c(OCC2CCCCC2)n1,Potency,[1],5.9 µM (active)
same,Potency,[3],6.62 µM (active)
same,Potency,[4],13.2 µM (active)
same,Potency,[2],4.69 µM (active)
same,Potency,[7],13.2 µM (active)
same,Potency,[5],5.26 µM (active)
NC(=O)Cc1cccc(C(=O)c2ccccc2)c1N,Potency,[9],inactive
same,Potency,[7],inactive
same,Potency,[5],inactive
O=C1CCc2ccc(OCCCCN3CCN(c4cccc(Cl)c4Cl)CC3)cc2N1,Potency,[1],16.6 µM (active)
same,Potency,[4],11.8 µM (active)
same,Potency,[9],5.26 µM (active)
same,Potency,[8],20.9 µM (active)
CC(C)c1nc(CN(C)C(=O)N[C@H](C(=O)N[C@@H](Cc2ccccc2)C[C@H](O)[C@H](Cc2ccccc2)NC(=O)OCc2cncs2)C(C)C)cs1,Potency,[4],4.69 µM (active)
CCCS(=O)c1ccc2nc(NC(=O)OC)[nH]c2c1 (configuration not stated),Potency,[3],inactive
same,Potency,[4],20.9 µM (active)
same,Potency,[7],10.5 µM (active)
O=c1ccc2ccc(O)c(O)c2o1,Potency,[1],3.32 µM (active)
same,Potency,[3],18.7 µM (active)
same,Potency,[4],18.7 µM (active)
same,Potency,[2],16.6 µM (active)
same,Potency,[8],7.43 µM (active)
COc1ccccc1N1CCN(CCN(C(=O)C2CCCCC2)c2ccccn2)CC1,Potency,[1],inactive
same,Potency,[4],inactive
same,Potency,[2],5.26 µM (active)
same,Potency,[7],inactive
same,Potency,[5],inactive
Cc1ccc(C)c(OCCCC(C)(C)C(=O)O)c1,Potency,[4],inactive
same,Potency,[5],inactive
Cc1nccn1CC1CCc2c(c3ccccc3n2C)C1=O (configuration not stated),Potency,[3],inactive
C[C@@H](c1ncncc1F)[C@](O)(Cn1cncn1)c1ccc(F)cc1F,Potency,[1],inactive
same,Potency,[3],inactive
same,Potency,[9],inactive
same,Potency,[7],inactive
same,Potency,[5],inactive
C[C@H](Cc1ccc(O)c(O)c1)[C@@H](C)Cc1ccc(O)c(O)c1,Potency,[1],14.8 µM (active)
same,Potency,[3],9.35 µM (active)
same,Potency,[4],16.6 µM (active)
same,Potency,[7],23.5 µM (active)
same,Potency,[8],6.62 µM (active)
same,Potency,[5],5.26 µM (active)
c1cnc2cc3c(cc2n1)C1CNCC3C1,Potency,[1],inactive
same,Potency,[4],inactive
same,Potency,[9],inactive
same,Potency,[6],inactive
same,Potency,[7],inactive
same,Potency,[5],inactive
CN(C)C(=O)[C@H](O)[C@H](Cc1ccccc1)NC(=O)c1cc2cc(Cl)ccc2[nH]1,Potency,[1],1.66 µM (active)
same,Potency,[9],2.09 µM (active)
same,Potency,[2],7.43 µM (active)
same,Potency,[7],20.9 µM (active)
CC(S)C(=O)NCC(=O)O (configuration not stated),Potency,[1],1.87 µM (active)
same,Potency,[3],inactive
same,Potency,[9],inactive
same,Potency,[5],inactive
CC(C)CC(=O)N[C@H](C(=O)N[C@H](C(=O)N[C@@H](CC(C)C)[C@@H](O)CC(=O)N[C@@H](C)C(=O)N[C@@H](CC(C)C)[C@@H](O)CC(=O)O)C(C)C)C(C)C (Isovaleryl-VV[Sta]A[Sta]-OH),Potency,[9],inactive
same,Potency,[2],inactive
same,Potency,[7],inactive
same,Potency,[5],inactive
C[C@]12CCC(=O)C=C1CC[C@@H]1[C@H]2[C@@H](O)C[C@@]2(C)[C@H]1CC[C@]2(O)C(=O)CO,Potency,[1],5.9 µM (active)
same,Potency,[3],inactive
same,Potency,[5],inactive
Clc1ccc(C(Cn2ccnc2)OCc2ccsc2Cl)c(Cl)c1 (configuration not stated),Potency,[1],20.9 µM (active)
same,Potency,[3],26.4 µM (active)
same,Potency,[7],inactive
Nc1ccn([C@@H]2O[C@H](CO)[C@@H](O)C2O)c(=O)n1 (some centres not stated),Potency,[1],1.48 µM (active)
same,Potency,[4],inactive
same,Potency,[9],inactive
same,Potency,[5],inactive
CCc1nc(N)nc(N)c1-c1ccc(Cl)cc1,Potency,[2],inactive
same,Potency,[5],inactive
NCCCCNCCCN,Potency,[1],18.7 µM (active)
same,Potency,[4],20.9 µM (active)
same,Potency,[2],18.7 µM (active)
same,Potency,[7],3.72 µM (active)
same,Potency,[8],10.5 µM (active)
same,Potency,[5],4.18 µM (active)
Cc1ccc(S(=O)(=O)NC(=O)NN2CC3CCCC3C2)cc1 (configuration not stated),Potency,[1],26.4 µM (active)
same,Potency,[2],10.5 µM (active)
CCCCN(CCCC)CCC(O)c1cc2c(Cl)cc(Cl)cc2c2cc(C(F)(F)F)ccc12 (configuration not stated),Potency,[1],14.8 µM (active)
same,Potency,[4],20.9 µM (active)
same,Potency,[9],inactive
same,Potency,[7],inactive
CC(C)c1ccc2c(c1)c(SC(C)(C)C)c(CC(C)(C)C(=O)O)n2Cc1ccc(Cl)cc1,Potency,[1],20.9 µM (active)
same,Potency,[3],inactive
same,Potency,[4],20.9 µM (active)
same,Potency,[9],inactive
same,Potency,[8],2.64 µM (active)
CC(=O)O[C@H]1C(=O)[C@@]2(C)C([C@H](OC(=O)c3ccccc3)[C@]3(O)C[C@H](OC(=O)[C@H](O)[C@@H](NC(=O)c4ccccc4)c4ccccc4)C(C)=C1C3(C)C)[C@]1(OC(C)=O)CO[C@@H]1C[C@@H]2O (some centres not stated),Potency,[1],inactive
same,Potency,[4],inactive
same,Potency,[2],inactive
same,Potency,[7],inactive
same,Potency,[8],14.8 µM (active)
same,Potency,[5],inactive
Nc1nc(Cl)nc2c1ncn2[C@H]1C[C@H](O)[C@@H](CO)O1,Potency,[3],0.296 µM (active)
same,Potency,[4],0.0833 µM (active)
same,Potency,[2],1.48 µM (active)
same,Potency,[6],0.0935 µM (active)
same,Potency,[8],4.69 µM (active)
same,Potency,[5],0.0833 µM (active)
